Compounds with a hit are over-represented: about 18% of the library has one in this group of screens.
PLK1 PBD block: PLK1 (human) polo-box domain binding inhibition; Plk1 PBD binding of FITC phosphopeptide, fluorescence polarization; Potency, µM, for the others: max response, negative = inhibition, most hits filed as inhibitors; hit rate 2.8% among 360,000; AID 720504; also: series mostly up to about 57 µM; nearly all actives have a fitted effect of over 65% in size
VDR inhibitor: blocks the human vitamin D receptor | P11473 | VDR-SRC2-3 peptide fluorescence polarization, 2 h | Potency, µM, for the others: max response, negative = inhibition, actives largely listed as inhibitors | hit rate 0.93% among 400,000
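FP read-out; VDR + SRC2-3 coactivator peptide; 23 nl compound by pintool; 2 h RT incubation; reagents held at 4 deg C, protected from light.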
TDP1 inh: TDP1 (human) enzyme inhibition | recombinant TDP1, AlphaScreen DNA substrate cleavage | Q9NUW8 | Potency, µM (top dose mostly 130 µM), for the others: at the highest dose activity change, negative = inhibition, usual class: inhibitors | hit rate 0.28% among 350,000; also: nearly all actives have a fitted effect of over 40% in size
Target sequence (Q9NUW8 whole entry, looked up): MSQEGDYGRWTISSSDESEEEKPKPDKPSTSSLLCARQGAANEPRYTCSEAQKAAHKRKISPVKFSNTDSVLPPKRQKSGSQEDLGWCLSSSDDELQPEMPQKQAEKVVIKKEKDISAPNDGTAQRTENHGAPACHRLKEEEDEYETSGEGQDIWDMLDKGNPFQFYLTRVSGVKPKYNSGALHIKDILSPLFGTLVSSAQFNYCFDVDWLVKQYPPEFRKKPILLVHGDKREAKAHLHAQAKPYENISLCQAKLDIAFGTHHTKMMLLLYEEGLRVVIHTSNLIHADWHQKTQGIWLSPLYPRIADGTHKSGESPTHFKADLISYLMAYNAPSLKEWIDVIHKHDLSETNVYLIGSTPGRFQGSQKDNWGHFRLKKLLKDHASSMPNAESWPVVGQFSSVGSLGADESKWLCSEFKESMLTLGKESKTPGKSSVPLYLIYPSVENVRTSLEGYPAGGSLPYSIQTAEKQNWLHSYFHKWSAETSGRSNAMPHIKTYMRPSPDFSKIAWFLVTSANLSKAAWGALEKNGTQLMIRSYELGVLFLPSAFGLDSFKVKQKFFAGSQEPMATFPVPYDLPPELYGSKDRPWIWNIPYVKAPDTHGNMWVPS
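E. coli-derived human Tdp1, 1 nM final. Cpd preinc 15 min RT; substrate 15 nM final, 5 min RT; AS bead mix 10 ug/ml final, 10 min RT. Signal loss = tyrosine-FITC cleavage. No-enzyme wells = max signal.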
TDP1 cell noCPT: qHTS for Inhibitors of human tyrosyl-DNA phosphodiesterase 1 (TDP1): qHTS in cells in absence of CPT; DT40 Tdp1-/- hTDP1 cells, no CPT, ATP luminescence, 48 h; Potency, µM (top dose mostly 46.2 µM), for the others: top-dose activity change, negative = growth inhibition, actives largely listed as inhibitors; hit rate 15% among 420,000; also: nearly all actives have a fitted effect of over 55% in size
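No-CPT arm: Tdp1-/-;hTDP1 DT40 cells (400/well) plus compounds, incubated ≥48 hr at 37 °C. Readout CellTiter-Glo luminescence.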
GCN5L2 inh: blocks human GCN5L2 histone acetyltransferase; GCN5L2 HAT assay, ThioGlo1 CoA-SH fluorescence; Potency, µM (highest dose often 58.9 µM), for the others: at the top dose activity change, negative = inhibition, actives largely listed as inhibitors; AID 504327; Q92830; hit rate 0.21% among 390,000
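Preincubate 20nM GCN5L2 with compound 15 min, RT → add 50uM ThioGlo1 + 75uM H3(1-25) + 70uM acetyl-CoA → read fluorescence 0 and 20 min. Primary qHTS; fluorescent artifacts likely.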
TDP1 cell CPT: DT40-hTDP1 cell growth loss with CPT; Potency, µM (series often up to 46.2 µM), without a hit: at the highest dose activity change, negative = growth inhibition, hits mostly inhibitors; hit rate 12% among 420,000; AID 686979; chicken DT40 Tdp1-/-;hTDP1 cells + 20 nM CPT, ATP luminescence, 48 h; also: nearly all actives have a fitted effect of over 55% in size
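Chicken DT40 Tdp1-/- cells stably complemented with human TDP1 were seeded at 400 cells/well in medium containing 20 nM camptothecin, exposed to pin-transferred compounds, and grown at 37 °C for at least 48 hr. Viability was read as ATP luminescence.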
An asterisk follows results filed as active; ? = inconclusive; nt = no result shown; [ ] = dose if it differs, or a comment. Calls follow the shape of the dose curve; as a rule, active = well fitted curve in the direction sought with a large enough effect; inconclusive = small, poorly fitted or top-dose-only effect, or another doubt; inactive = no such curve, though single readings can be large; an effect the other way counts as inactive or inconclusive. % is scaled to controls: 0 for no effect and ±100 for the full control effect; potency is read from the fitted curve at half-maximal effect.

SMILES	PLK1 PBD block	VDR inhibitor	TDP1 inh	TDP1 cell noCPT	GCN5L2 inh	TDP1 cell CPT
COc1ccc(Cl)cc1N1C(=O)CC(N2CCN(S(=O)(=O)c3ccccc3F)CC2)C1=O (centres undefined)	-3%	6%	2%	-8%	-9%	-15%
CCOc1ccccc1N(CC(=O)NCCc1ccccc1)C(=O)CCC(=O)Nc1ccccn1	3%	5%	0%	-14%	-3%	13%
COc1ccc(OC)c2c1sc(=NC(=O)c1cccc(N3C(=O)CCC3=O)c1)n2C	2%	-5%	-1%	?	?	-10%
Cc1cccc(OCCSc2nnc(-c3ccoc3C)n2C)c1	-4%	-6%	5%	21µM*	-7%	23µM*
C=CCNc1sc(C(=O)c2ccccc2)c(N)c1-c1nc2ccccc2s1	17µM*	-14%	16%	?	-7%	?
CCOC(=O)C1=C(CN2CCSCC2)NC(=O)NC1c1ccc2c(c1)OCO2 (centres undefined)	0%	8%	3%	-17%	-3%	8%
CCOCC(=O)Nc1cc(Cl)c(OC)cc1OC	nt	nt	5%	nt	-1%	nt
O=C(COC(=O)C12CC3CC(CC(Br)(C3)C1)C2)Nc1c(F)cccc1F	1%	-6%	-1%	5%	-13%	-22%
COC(=O)CC/C(O)=C1\C(=O)CC(C)(C)CC1=NCCc1nc2ccccc2[nH]1	21µM*	-17%	1%	?	-8%	?
O=C(O)c1cc(N/N=C/C=C/c2ccccc2[N+](=O)[O-])ccc1Cl	-15%	7%	7%	-10%	-14%	-22%
C=CC[C@@H](CC(=O)N(CCO)Cc1ccccc1)C(=O)NCCOC(=O)[C@@H](CC=C)Cc1ccc(F)cc1	-4%	-1%	0%	13µM*	-4%	21µM*
C=CCN(c1ccccc1)S(=O)(=O)c1cccc(C(=O)Nc2nc3ccccc3[nH]2)c1	-2%	16%	3%	13µM*	-26%	21µM*
FC(F)(F)c1cccc(Cn2c3[n+](c4ccc(C(F)(F)F)cc42)CCCCC3)c1	-9%	0%	5%	23µM*	-9%	?
O=C(O)c1ccc(COc2ccccc2C=C2C(=O)c3ccccc3C2=O)cc1	0.47µM*	?	-8%	-1%	-7%	-3%
COc1ccc(CCNc2ccc(C(CC(N)=O)NC(=O)c3ccc(Br)cc3)cc2[N+](=O)[O-])cc1 (centres undefined)	-7%	-10%	4%	16µM*	-5%	23µM*
COc1ccc(-n2ccnc2SCC(=O)c2c(N)n(C3CC3)c(=O)[nH]c2=O)cc1	-7%	nt	nt	1%	nt	-6%
Cc1nn2c(-c3cccc(NC(=O)c4ccco4)c3)nnc2c2ccccc12	-12%	7%	1%	21µM*	-6%	21µM*
O=C(CC1C[C@H](C(=O)N2CCOCC2)[C@@]2(CCC3CCCC3)c3[nH]c4ccccc4c3CCN2C1=O)NCCC1=CCCCC1 (some centres undefined)	-9%	-3%	-1%	-7%	1%	1%
COc1ccc(C(O)c2nc(-c3ccccc3OC)cs2)cc1 (centres undefined)	4%	nt	nt	?	nt	?
CN(C)c1nc(-c2cccc(NS(C)(=O)=O)c2)nc2ccccc12	nt	-6%	nt	-23%	-10%	-7%
CCC(c1nc2ccccc2[nH]1)n1c(=O)c(-c2ccccc2)nc2ccccc21 (centres undefined)	-6%	nt	nt	?	nt	?
CC1=NN(c2ccccc2)C(=O)C1=Cc1ccccc1	4.7µM*	nt	nt	-6%	nt	-17%
CN1CCc2c(sc(N)c2C(N)=O)C1	?	-6%	5%	21µM*	2%	26µM*
COCCn1c(=O)cnc2cnc(N3CCN(C)CC3)nc21	nt	-3%	nt	-22%	?	23µM*
CC(=O)N1c2ccc(S(=O)(=O)N3CCCC(C(=O)N4CCCC(C)C4)C3)cc2CC1C (centres undefined)	-17%	0%	2%	?	-4%	23µM*
SMILES	PLK1 PBD block	VDR inhibitor	TDP1 inh	TDP1 cell noCPT	GCN5L2 inh	TDP1 cell CPT
CCOC(=O)N1CCC(NC(=O)c2cc3c(-c4ccccc4F)nn(C)c3s2)CC1	-2%	-11%	3%	8.2µM*	1%	13µM*
OCC1=C[C@@H](O)[C@@H]2C=CO[C@@H](O[C@@H]3O[C@H](CO)[C@@H](O)[C@H](O)[C@H]3O)[C@H]12	-3%	-3%	0%	11%	2%	6%
O=S(=O)(NCc1nc(N2CCCC2)c2cc(Cl)ccc2n1)c1ccccc1OC(F)(F)F	nt	nt	nt	-27%	nt	18%[9.04 µM]
Cc1nc2c(OCc3ccccc3)cccn2c1CC#N	nt	-19%	-7%[56.1 µM]	-56%	-7%	?
COc1cc(-c2cc3nc(NCc4ccco4)ccn3n2)cc(OC)c1OC	-8%	nt	nt	12µM*	nt	21µM*
COc1ccc(C2CC3(CC(C)(C)NC(=O)N3)Oc3cc(O)ccc32)cc1 (centres undefined)	1%	0%	5%	?	1%	?
COc1ccc(/C=N/NC(=O)Nc2cccc3nsnc23)c(OC)c1	-1%	16%	-8%	10µM*	-3%	12µM*
N#Cc1c(C(F)(F)F)cc(-c2cccs2)nc1SCC(=O)Nc1cccc(Br)c1	nt	-14%	-3%	-37%	2%	?
CC1CCCN(C(=O)COC(=O)C2=COCCO2)C1 (centres undefined)	2%	5%	1%	2%	-4%	-24%
C[C@H](CO)N1C[C@H](C)[C@@H](CN(C)S(=O)(=O)c2ccccc2)Oc2c(NC(=O)CCC(F)(F)F)cccc2C1=O	1%	-17%	1%	-6%	-1%	-13%
COc1cccc(/C=C/c2nccc3ccccc23)c1OC	nt	nt	nt	16µM*	nt	?
Cc1ccc(CCNC(=O)c2ccc3c(c2)N(Cc2cccc(C)c2)C(=O)c2ccccc2S3(=O)=O)cc1	nt	-6%	3%	-25%	-4%	-5%
COc1ccc(N2CCN(C(=O)c3cc(=O)c4cc(C)ccc4o3)CC2)cc1	-2%	-3%	nt	?	0%	-28%
COc1cc(/C=N/NC(=O)c2ccoc2C)ccc1O	-2%	-18%	2%	16%	-19%	14%
COC(=O)c1sccc1NC(=O)Nc1ccc(C)cc1	-4%	1%	-5%	15%	-3%	-13%
CSc1nc2sc3c(c2c(=O)n1-c1ccccc1C)CCCC3	nt	5%	4%	16µM*	-5%	23µM*
NCCNS(=O)(=O)c1cccc2cnccc12	nt	nt	-12%[56.1 µM]	18µM*	nt	27µM*
CC1CCN(C(C)C(=O)Nc2ccccc2-c2ccccc2)CC1 (centres undefined)	-4%	-5%	?	?	-6%	?

High-throughput results from PubChem BioAssay.
